{
  "source": "PubChem BioAssay (NCI)",
  "note": "Compounds without any hit were thinned out: in the full panel of roughly 83,000, 20% have a hit.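 Values shown are percent growth following 48 h exposure of cells in 96-well plates to a single concentration of compound; below 10 was considered active.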 Calls of active or inactive are those of the source.",
  "data": [
    {"tested_on": "BT-549 breast", "test": "NCI-60 one-dose screen, 48 h (100 = growth as untreated, 0 = no growth, -100 = all killed)", "settings": "10 µM", "values": [
      {"smiles": "Oc1cccc(-c2nc3sccn3c2-c2ccncn2)c1", "growth": "110% (inactive)"},
      {"smiles": "CCOC(=O)c1cc(C(=O)c2cc(OC)c(OC)c(OC)c2)n2ccc(-c3cc[n+](CC(=O)c4cc(OC)c(OC)c(OC)c4)cc3)cc12", "growth": "-10.9% (active)"},
      {"smiles": "C[C@H]1[C@H](OC(=O)CCC(=O)O)O[C@@H]2O[C@]3(C)CC[C@H]4[C@H](C)CC[C@@H]1[C@@]24OO3", "growth": "37.9% (inactive)"},
      {"smiles": "COc1ccc(C(=O)N/N=C/c2cc(C(F)(F)F)ccc2Cl)cc1", "growth": "96.1% (inactive)"},
      {"smiles": "COc1ccc(-c2cc(-c3ccc(Cl)cc3)nc(SCCCC(=O)NO)n2)cc1OC", "growth": "30.4% (inactive)"},
      {"smiles": "CCC(=O)OC1CCC2C3CCC(=O)OC3C(C)(CCC(=O)O)CC12C", "note": "(stereo not given)", "growth": "-8.83% (active)"},
      {"smiles": "OCC1OC(n2ccc3c(NO)ncnc32)C(O)C1O", "note": "(stereo not given)", "growth": "-31.5% (active)"},
      {"smiles": "CC(C)(C)c1ccc(S(=O)(=O)N[C@H]2CC[C@H]3[C@@H]4CCc5cc(O)c([N+](=O)[O-])cc5[C@H]4CC[C@]23C)cc1", "growth": "67.7% (inactive)"},
      {"smiles": "COc1cc(-c2nn(-c3cccc(NC(=O)CCNc4ccc(N5CCOCC5)cc4)c3)cc2-c2ccncc2)ccc1Cl", "growth": "19.8% (inactive)"},
      {"smiles": "COc1cc(-c2nn(-c3cccc(NC(=O)CN4CCOCC4)c3)cc2-c2cccnc2)ccc1Cl", "growth": "62.2% (inactive)"},
      {"smiles": "O=C(CCCSc1nc(-c2ccccc2)cc(-c2ccc(Cl)cc2)n1)NO", "growth": "38.6% (inactive)"},
      {"smiles": "CC(C)N(CCOc1cccc(-c2nc3sccn3c2-c2ccnc(S(C)(=O)=O)n2)c1)C(C)C", "growth": "128% (inactive)"},
      {"smiles": "O=C(CCC(C(=O)c1ccccc1)c1ccccc1)c1ccccc1", "note": "(stereo not given)", "growth": "54.5% (inactive)"},
      {"smiles": "COc1ccc(-c2csc(NC(=O)c3ccc(Cc4n[nH]c(=O)c5cccnc45)cc3)n2)cc1", "growth": "-17.8% (active)"},
      {"smiles": "COc1cc(-c2nn(-c3cccc(NC(=O)CCN4CCN(Cc5ccccc5)CC4)c3)cc2-c2ccncc2)ccc1Cl", "growth": "42.7% (inactive)"},
      {"smiles": "COc1cc2cc(Oc3ccc(NC(=O)c4cc(C(F)(F)F)cc(C(F)(F)F)c4)cc3)c(C)nc2cc1OC", "growth": "52.4% (inactive)"},
      {"smiles": "C[C@]12CCC3c4ccc(O)cc4C[C@@H](CCCCCCCCCS(=O)CCCC(F)(F)C(F)(F)F)C3C1CC[C@@H]2O", "note": "(stereo not given in full)", "growth": "86.1% (inactive)"},
      {"smiles": "Cc1cc(Cl)ccc1Nc1nc(C(F)(F)F)ccc1C(=O)N/N=C/c1cccc(O)c1", "growth": "9.22% (active)"},
      {"smiles": "COc1cc(C(=O)/C=C/c2c[nH]c3ccccc23)cc(OC)c1OC", "growth": "-9.31% (active)"},
      {"smiles": "CCOC(=O)CC(S(=O)(=O)c1ccccc1)S(=O)(=O)c1ccccc1", "growth": "110% (inactive)"},
      {"smiles": "CCNCC(=O)Nc1ccc(C(=O)OCC)cc1", "growth": "102% (inactive)"},
      {"smiles": "CCCc1cn(CC(=O)Nc2nc3ccccc3s2)nn1", "growth": "103% (inactive)"},
      {"smiles": "COc1cc2cc(Oc3ccc(NC(=O)Nc4ccc(Cl)c(C(F)(F)F)c4)cc3)c(C)nc2cc1OC", "growth": "-38.7% (active)"},
      {"smiles": "COc1cc(/C=C2\\CCCC3=C2NC(N)=NC3c2cc(OC)c(OC)c(OC)c2)cc(OC)c1OC", "note": "(stereo not given)", "growth": "-38.7% (active)"},
      {"smiles": "COc1ccc(-c2cc(-c3ccc(Cl)cc3)nc(SCCCCCCC(=O)NO)n2)cc1OC", "growth": "79.6% (inactive)"},
      {"smiles": "COc1cc2ncnc(NC3CCC(O)CC3)c2cc1OC", "note": "(stereo not given)", "growth": "92.1% (inactive)"},
      {"smiles": "COc1cc(C)ccc1Oc1nc(Nc2ccc(N3CCOCC3)cc2)ncc1NC(=O)Nc1cc(C(F)(F)F)cc(C(F)(F)F)c1", "growth": "78.3% (inactive)"},
      {"smiles": "CCC(C)[C@H](NC(C)=O)C(=O)N[C@@H](CCCNC(=N)N)C(=O)N[C@@H](CCCCN)C(=O)N[C@@H](CC1CCC(O)CC1)C(=O)NC(C(=O)N[C@@H](CCSC)C(=O)N[C@@H](CCCNC(=N)N)C(=O)N[C@@]1(C)CCC/C=C\\CCC[C@@](C)(C(=O)NC(C(=O)N[C@@H](CCC(=O)O)C(=O)N[C@@H](CC(C)C)C(=O)N[C@H](C(=O)N[C@@H](CCC(=O)O)C(N)=O)C(C)C)[C@@H](C)O)NC(=O)[C@H](CCC(N)=O)NC(=O)[C@H](CC(C)C)NC(=O)[C@H](CC(C)C)NC1=O)[C@@H](C)O", "note": "(stereo not given in full)", "growth": "117% (inactive)"},
      {"smiles": "CN1C(=O)C2(Nc3cc(Cl)ccc3S2)c2cc(Cl)ccc21", "note": "(stereo not given)", "growth": "80.1% (inactive)"},
      {"smiles": "CC(=O)Nc1ccc2c(c1)C(=O)c1cccc(C(=O)O)c1-2", "growth": "117% (inactive)"},
      {"smiles": "O=C(CNc1nnc(-c2cccnc2SCc2ccccc2)s1)Nc1nc(Cl)cc(Cl)n1", "growth": "100% (inactive)"},
      {"smiles": "CCOC(=O)c1cc(C(=O)c2cc(OC)c(OC)c(OC)c2)n2nc(C)ccc12", "growth": "47.5% (inactive)"},
      {"smiles": "COc1cc(/C=C/c2cc(/C=C/c3ccc(O)c(OC)c3)[nH]c(=O)n2)ccc1O", "growth": "55% (inactive)"},
      {"smiles": "O=C1CSC(=S)N1/N=C/c1ccc(Cl)s1", "growth": "102% (inactive)"},
      {"smiles": "COc1ccc(-c2onc(N)c2-c2cc(OC)c3c(c2)OCO3)cc1", "growth": "42.6% (inactive)"},
      {"smiles": "COc1cc(/C=C/c2cc(/C=C/c3ccc(O)c(OC)c3)n(C(=O)Nc3ccc(C)cc3)n2)ccc1O", "growth": "-23% (active)"},
      {"smiles": "COc1cc(NC(=O)Nc2cnc(Nc3ccc(N4CCOCC4)cc3)nc2Oc2cccc(OC)c2)cc(OC)c1", "growth": "28.8% (inactive)"},
      {"smiles": "CC(=O)N[C@H](C(=O)N[C@@H](CCCNC(=N)N)C(=O)N[C@@H](CCCCN)C(=O)N[C@@H](CCCNC(=N)N)C(=O)NC(C(=O)N[C@@H](CC(C)C)C(=O)N[C@@H](CCCNC(=N)N)C(=O)N[C@@]1(C)CCC/C=C\\CCC[C@@](C)(C(=O)N[C@@H](CCCNC(=N)N)C(=O)N[C@@H](CCC(=O)O)C(=O)N[C@@H](CC(C)C)C(=O)N[C@H](C(=O)N[C@@H](CCC(=O)O)C(N)=O)C(C)C)NC(=O)[C@H](CCC(N)=O)NC(=O)[C@H](CC(C)C)NC(=O)[C@H](CC(C)C)NC1=O)[C@@H](C)O)C(C)C", "note": "(stereo not given in full)", "growth": "-79.7% (active)"},
      {"smiles": "Oc1ccc(/C=N/N=C2c3ccccc3-c3ccccc32)c(O)c1", "growth": "78.4% (inactive)"},
      {"smiles": "C[C@@H](C[C@H](CCO)c1ccccc1)c1ccc2ccccc2c1", "growth": "-86.1% (active)"}
    ]}
  ]
}
